# Bioassay records as filed in PubChem.
# Shown is part of a subset that was picked to be rich in hits.
# ST2 IL33 inh = inhibitors of human ST2 (IL1RL1) binding to IL-33, primary screen, biochemical, AlphaLISA | Interleukin-1 receptor-like 1 (Homo sapiens), Q01638 | AlphaLISA ST2-Fc/biotin-IL-33 interaction, 1 h | inhibition, % for hits at 17 µM | 78,000 tested, 2.3% active | AID 1259354, 2018; in the data active = inhibition above about 30%
# Target sequence (Q01638 whole entry, looked up): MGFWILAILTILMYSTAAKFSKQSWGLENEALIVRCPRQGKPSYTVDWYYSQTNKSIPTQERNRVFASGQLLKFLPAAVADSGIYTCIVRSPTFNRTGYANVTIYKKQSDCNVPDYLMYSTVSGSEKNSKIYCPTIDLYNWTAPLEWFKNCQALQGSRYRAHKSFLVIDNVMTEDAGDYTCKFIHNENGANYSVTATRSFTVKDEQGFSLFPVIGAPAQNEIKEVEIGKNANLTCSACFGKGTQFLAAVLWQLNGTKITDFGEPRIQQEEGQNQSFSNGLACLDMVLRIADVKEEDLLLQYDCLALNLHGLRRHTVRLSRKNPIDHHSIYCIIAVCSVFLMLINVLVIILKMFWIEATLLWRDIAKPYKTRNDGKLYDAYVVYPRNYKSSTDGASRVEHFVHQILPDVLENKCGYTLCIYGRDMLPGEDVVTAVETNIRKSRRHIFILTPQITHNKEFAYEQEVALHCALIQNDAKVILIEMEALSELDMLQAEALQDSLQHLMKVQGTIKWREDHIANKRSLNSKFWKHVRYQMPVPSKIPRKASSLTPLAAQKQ
# * marks the source's active call; other numbers are inactive results; i = inactive.
SMILES,ST2 IL33 inh
O=[N+]([O-])c1cccnc1N1CCOCC1,i
Cc1c(NC(=O)C2CC2)cccc1[N+](=O)[O-],i
COc1ccc(CNC(=O)NCCc2nc3cccnc3n2Cc2ccccc2)cc1,63.0%*
COc1ccccc1N1CCN([C@H]2[C@@H]3OC[C@@H](O3)[C@@H](NCc3ccc(OC(F)(F)F)cc3)[C@@H]2O)CC1,i
Cc1ccnc(Nc2nc(-c3ccc(O)c(O)c3)cs2)c1,44.0%*
CC(=O)N1CCn2c3c(c4cc(C5CCCCC5)ccc42)CCCC31 (centres undefined),i
CSc1cccc(NC(=O)C2COc3ccccc3O2)c1 (centres undefined),i
Cc1ccc(C(C2=C(O)CC(C)(C)CC2=O)C2C(=O)CC(C)(C)CC2=O)cc1 (centres undefined),i
O=C(Nc1ccc2oc(-c3ccc(F)cc3)nc2c1)c1ccccc1,i
CC1CC(=O)C2=C(C1)OC(N)=C(C#N)C2c1ccco1 (centres undefined),i
CC(=O)Nc1ccc(NC(=O)c2ccc([N+](=O)[O-])c(C)c2)cc1,i
CN(C)C(=O)c1ccc2c(c1)NC(=O)C1CCCCN21 (centres undefined),i
CN(C)/C(=C1/c2cc([N+](=O)[O-])ccc2-c2c1cc([N+](=O)[O-])cc2[N+](=O)[O-])N1CCOCC1,79.0%*
O=C(CN1C(=O)C2(OCCO2)c2ccccc21)c1ccccc1,i
CC1=C(C(N)=O)C(c2ccccc2)n2nc(SCc3ccccc3)nc2N1 (centres undefined),i
O=C1C(=Cc2ccc(-c3ccc([N+](=O)[O-])cc3Cl)o2)C(=O)c2ccccc21,i
COc1ccc(/C=C2\N=C(c3ccccc3C)OC2=O)cc1,i
CCOc1ccc(NC(=O)Cc2ccc(F)cc2)cc1,i
COc1ccc(CC2(CCC(=O)N3CCCC(C(=O)c4ccccc4)C3)CCC(=O)N2)cc1OC (centres undefined),i
O=C(NCc1ccc(F)cc1)c1cc(-c2ccc(Cl)cc2)on1,i
COc1ccc2c(=O)c(-c3ccc(F)cc3)c(C)oc2c1,i
CN1C(=O)N(Cc2ccccc2)C2(CCN(Cc3ccc(N(C)c4ccccc4)cc3)CC2)C1=O,i
CCCCNC(=O)c1cc2cc3cc(OC)ccc3nc2s1,i
CCOC(=O)c1c(NC(=O)CSc2cn(C)c3ccccc23)sc2c1CCCC2,i
COc1ccc(OC)c(N(CC(=O)NC(C)C)S(=O)(=O)c2ccccc2)c1,i
SMILES,ST2 IL33 inh
CCc1ncc(C(=O)N2CCCC(O)(CO)CC2)cn1 (centres undefined),i
O=C(CCCc1ccc(F)cc1)NC1CCCN(C2Cc3ccccc3C2)C1 (centres undefined),i
CCOc1ccc(-c2n[nH]c(C)c2Oc2ccccc2)c(O)c1,i
O=C(O)c1c[nH]c2ccc(S(=O)(=O)NCc3ccccn3)cc2c1=O,i
c1ccc2sc([C@H]3CCNC3)nc2c1,32.0%*
COc1ccc(C2C3=C(CCCC3=O)Nc3nc(SCc4ccccc4)[nH]c(=O)c32)cc1 (centres undefined),i
CSc1ccc(C2C(C(=O)Nc3ccc(C)cc3C)=C(C)Nc3ncnn32)cc1 (centres undefined),i
COc1ccc(CNc2c([N+](=O)[O-])c(=O)oc3ccccc23)cc1,i
Cc1ccc(C2C(C#N)=C(N)OC3=C2C(=O)CCC3)o1 (centres undefined),i
CC(C)c1ccc(NC(=O)O[C@@H]2CO[C@H]3[C@@H]2OC[C@@H]3NC(=S)Nc2ccccc2)cc1,i
O=C1NC(=Nc2ccccn2)SC1Cc1ccc(F)cc1 (centres undefined),i
COc1ccc(C2(CNC(=O)c3ccc([N+](=O)[O-])cc3)CCCC2)cc1,i
Cc1ccc(NC(=O)C(c2ccccc2)c2ccccc2)c([N+](=O)[O-])c1,41.0%*
COc1ccc(CNC(=O)c2ccc3c(c2)ncn3C2CCCC2)c(OC)c1,i
COCCNc1nc2c(c(=O)n(C)c(=O)n2C)n1Cc1cccc(Br)c1,i
Cc1ccc2c(C)ccc(O)c2n1,31.0%*
Cc1c(Cl)c(C)c([N+](=O)[O-])c(O)c1C=Nc1ccc(C(=O)O)cc1,i
CS(=O)(=O)c1ccc(N2CCN(c3ccccc3)CC2)c([N+](=O)[O-])c1,i
CCOC(=O)C1(Cc2ccccc2)CCCN(C(=O)C#Cc2ccccc2)C1 (centres undefined),42.0%*
COCCCNC(=O)c1cccn2c(=O)c3cc4ccccc4cc3nc12,30.0%*
CCn1cc(C(=O)N2CCCCC2)c2cc(OC)c(OC)cc2c1=O,i
CCOC(=O)c1c(C)oc2c(Cl)cc(NS(=O)(=O)c3ccc(Br)cc3)cc12,i
O=C(NCCCN1CCOCC1)N1c2ccccc2Sc2ccccc21,i
COc1ccccc1NC(=O)c1ccc(F)cc1,i
Cc1ccc2nc(-c3cc(N=Cc4ccc([N+](=O)[O-])cc4)ccc3O)[nH]c2c1,38.0%*
SMILES,ST2 IL33 inh
Cc1ccn2c(NC(=O)c3cccc([N+](=O)[O-])c3)c(-c3ccccc3)nc2c1,i
O=[N+]([O-])c1cc(C=Nc2ccc(-c3nc4ncccc4o3)cc2)ccc1Cl,i
O=C1N(Cc2cccnc2)C(=O)C2(CCN(Cc3ccccc3Cl)CC2)N1CCc1ccccc1,i
O=C(O)c1cccc(N2C(=O)C3C4C=CC(O4)C3C2=O)c1 (centres undefined),i
Clc1ccc2nc(CSc3nnnn3-c3ccccc3)c(Cl)n2c1,i
Cc1cccc(C2=N/C(=C\c3c(F)cccc3Cl)C(=O)O2)c1,i
COc1cc2c3c(c1)C(C)CC(C)(C)N3C(=O)C2=O (centres undefined),40.0%*
COc1ccc(CC(=O)N2CC[C@@H](CC(=O)O)[C@@H](CCN3CCN(c4cccc(C(F)(F)F)c4)CC3)C2)cc1,i
Cc1ccc(C(=O)c2c[nH]c3ccc(F)cc3c2=O)cc1C,i
Cc1ccc2oc(-c3ccc(NC(=O)c4ccccc4Cl)cc3O)nc2c1,i
COc1ccc(/C=C2/C(=O)c3ccc(C(=O)O)cc3C2=O)cc1OC,i
Cc1ccc(/C=C2/SC(N3CCN(C)CC3)=NC2=O)cc1,i
Cc1ccc2nc(-c3cc(N=Cc4cccc([N+](=O)[O-])c4O)ccc3O)[nH]c2c1,36.0%*
O=C(CN1C(=O)/C(=C\c2ccc(C(F)(F)F)cc2)Sc2ccccc21)NCCN1CCCC1,39.0%*
COc1ccccc1N1CCN(Cc2sccc2C)CC1,i
CC(C)CN1CC(OCc2cccc(F)c2)CN(C(=O)c2ccoc2)CC1=O (centres undefined),i
Cc1cc(CNC(=O)c2ccccc2-n2cncn2)c2[nH]c(C)c(C)c2c1,i
COc1ccc(-c2ncc(Cl)cn2)c2ccc(C)nc12,i
O=C1Nc2ccc(Br)cc2/C1=C/c1ccsc1,39.0%*
Cc1cc(C)[n+]2c(c1C#N)SCC2C(Br)c1ccccc1 (centres undefined),58.0%*
NC(=O)CSc1nc2c([nH]c3ccccc32)c(=O)n1-c1ccc(Cl)cc1,i
CCCN1CCN(c2ncnc3sc(C(=O)O)c(C)c23)CC1,i
Cc1ccc(-c2csc(=Nc3ccccc3)n2CCCN(C)C)cc1,42.0%*
CCn1c(CCNC(=O)C(C)(C)C)nc2ccccc21,i
CC(=O)n1cc(C(C[N+](=O)[O-])SCc2ccccc2)c2ccccc21 (centres undefined),41.0%*
